Here are results for 109 compounds from ChEMBL document CHEMBL4513216, “Probing the Open Global Health Chemical Diversity Library for Multistage-Active Starting Points for Next-Generation Antimalarials” (ACS Infect Dis, 2020).

The whole screen tested about 69,000 compounds, of which about 8,600 (12%) showed an effect of 50% or more. Many of the other results were omitted from the sample, so strong results are more common in it than they were.

The experiment relates to Plasmodium berghei. The experiment in a line: Screen against P. berghei liver stage (PbLuc), transformed with Luciferase, at 10uM. In kind it is functional, HepG2. The note with it: tested at 10 uM.
With `CCC1CN(CC(=O)NCCOC)CCO1` (centres undefined), the INHIBITION is listed as -22.3%. With `CC(Cn1ccnc1)NC(=O)N1CCN(Cc2cccs2)CC1` (centres undefined), the INHIBITION stood at 49.1%. Under `O=C(Cn1cnc2sccc2c1=O)NCCc1nnc2ccccn12` stands 46.4%; under `COCC(=O)N1CCC(c2ccc(OC)cc2)C1` (centres undefined), 23.6%; under `CCN(CC1CN(CC2CCC2)CCO1)c1cccnn1` (centres undefined), 62.8%. Under `O=C(NC1CC1)c1cn(C2CCN(c3cc(C4CC4)ncn3)CC2)nn1` stands 39.3%. Take `CC(C)CN1C[C@@H](C(=O)O)C[C@@H](C(=O)NCc2ccncc2)C1`: the INHIBITION is listed as 2.79%.

Turning to `c1cnn(Cc2ccc(CN3CCC4(CCNCC4)C3)cc2)c1`, the INHIBITION came out at 60.3%. With `Cc1nc(-c2cnn(C)c2)nc2c1CN(C(=O)c1cccnc1)CC2`, the INHIBITION is recorded as -4.99%. For `CC(NC1CCCC1)c1ccccc1-n1cccn1` (centres undefined), the INHIBITION came to -8.66%. Under `O=C(NCc1ccccn1)NCc1ccc(Cl)s1` stands 17.5%; under `CC(C)(CNC(=O)c1ccco1)CNC(=O)c1ccco1`, -18.9%.

In the case of `Cc1cc(C)c2c(N3CCC(C(=O)N4CCCC4)CC3)ncnc2n1`, the INHIBITION was 42.8%. Under `O=C(O)c1ccccc1-n1cc(CN2CCC(c3cc[nH]n3)C2)cn1` (centres undefined) stands 22.17%. The figure for `Cc1nn(C)c(C)c1C1CCCN1C(=O)c1ccc(C(N)=O)cn1` (centres undefined) is 9.555%; for `CN(C)CCO[C@@H]1CC[C@H]2[C@H]1OCCN2C(=O)COc1ccccc1` it is 22.2%. As for `Cc1noc(C)c1CN1CCC2(CC1)CN(c1ccccn1)CCO2`, the INHIBITION was -40.4%. Consider `CC(=O)Nc1ccc(CNc2ccn(Cc3ccccc3)n2)cc1`, for which the INHIBITION is on record as -51.8%. For `Cc1nc(C)n(CC2CCCN2Cc2ncc(C(C)(C)C)o2)n1` (centres undefined), the INHIBITION is reported as 63.5%. Regarding `COCCN1CCC(C(=O)N(C)CCOc2ccc(C)cc2Cl)C1` (centres undefined), the INHIBITION is 59.3%. Under `O=C(NCc1cccc(Cl)c1)C1=NOC2(CCNC2)C1` (centres undefined) stands 21.5%; under `Cc1cc(NC(=O)Cn2ncc(Br)c2C)no1`, 15.9%; under `Cc1ncccc1CNCC1CCc2nnc(C(C)C)n2C1` (centres undefined), 29.8%. Regarding `CCN1CC2(CCC1=O)CCN(C(=O)c1ccc(Cl)cc1O)CC2`, the INHIBITION came out at 36.8%. As to `CNS(=O)(=O)c1ccc(CN2CCN(Cc3ncccc3C)CC2)cc1`, the INHIBITION was 49.1%. Under `CC1CCN(C)c2ccccc2N1C(=O)c1ccc(=O)n(C)c1` (centres undefined) stands -3.12%; under `Cc1ncnc2c1CCN(Cc1cccs1)CC2`, -33%; under `COCCN1CCCC2(CCN(c3cc(C)c(C#N)c(C)n3)C2)C1=O` (centres undefined), -8.25%.

As for `CC(C)=CCCC1(C)C=Cc2c(cc(C)n(CC(=O)O)c2=O)O1` (centres undefined), the INHIBITION was 18.3%. Under `Clc1cnccc1NCc1cccc(COC2CCOCC2)c1` stands 79.7%; under `CCn1c(Cn2cncn2)nnc1C1CCN(Cc2cccnc2)CC1`, -50.8%; under `CC(C)CS(=O)(=O)CC(=O)NC(C)(C)c1cccc(F)c1`, 52.2%.

In the case of `Cc1nc[nH]c1CN1CCCC12CCN(c1nc3ccccc3s1)CC2`, the INHIBITION was determined as 76.6%. Under `Cc1ncncc1-c1ccnc(N(C)C)n1` stands 4.08%.

Turning to `C=C(C)CN1CCC(NC(=O)c2scnc2C)CC1`, the INHIBITION is given as -6.44%. Regarding `CC(=O)N1[C@H](CN(C)C)C[C@@H]2CN(C(=O)c3cccn3C)CC[C@@H]21`, the INHIBITION was -9.74%.

`O=C(C1CCCc2[nH]ncc21)N1CCCCCC1` (centres undefined): the INHIBITION was determined as 46.6%. As for `CN1CCOC(CNCCc2ccccn2)C1` (centres undefined), the INHIBITION is reported as 39.5%. The figure for `COc1ncccc1NC(=O)N(Cc1ccc(C)o1)C1CC1` is 58.2%.

Regarding `c1ccc(CN2CCOC3(COCCN(c4ncccn4)C3)C2)nc1` (centres undefined), the INHIBITION was 20.1%. The figure for `O=C(NCCc1ccn(-c2ccccc2)n1)N1CCSCC1` is 62.9%. The figure for `CCCc1n[nH]c(C2CN(C(=O)c3cccc4[nH]ncc34)CCO2)n1` (centres undefined) is 33.3%; for `Cc1ccc(N2CCC3(CCN(C(=O)c4ccsc4)CC3)CC2)nn1` it is 9.63%.

For `CC(NC(=O)NCc1ccc(Cl)s1)c1ccccn1` (centres undefined), the INHIBITION is on record as 17.7%.

Turning to `Cc1nc(NCc2ccc(F)cc2)cc(C2CCCN2)n1` (centres undefined), the INHIBITION was determined as 41.5%. `CC(NC(=O)CNc1cc2c(cc1Cl)OCCO2)c1ccco1` (centres undefined): the INHIBITION was -10.3%. Under `CC(C)CC(=O)Nc1ccc2c(c1)ncn2CC(=O)NCCN(C)C` stands 32.4%; under `NS(=O)(=O)CCCNC(=O)C1(c2cccc(Cl)c2)CC1`, 11.8%. Regarding `O=C(NCc1cc[nH]n1)N1CCN(c2ncccn2)CC1`, the INHIBITION was determined as 33.3%. Under `COc1cc(F)c(NC(=O)N(C)Cc2cc(C)on2)cc1F` stands 52.6%.

As for `CC(CN1CC[C@@H]2CCCC[C@@H]2C1)n1cnc2ccccc21` (some centres undefined), the INHIBITION is recorded as 3.58%.

For `CC(C)(C)S(=O)(=O)CCNC(=O)c1ccc2cc[nH]c2c1`, the INHIBITION is recorded as -19.7%. With `COCCN1CCC(CNC(=O)C2(c3ccccc3)CCC2)C1` (centres undefined), the INHIBITION was determined as 45.7%. The figure for `O=C(CCc1c(F)cccc1F)NS(=O)(=O)c1ccc2c(c1)OCCO2` is 0.914%; for `CC(=O)N(C)Cc1ccccc1NC(=O)c1ccccc1C` it is -19.55%. The figure for `CN(Cc1ccc([S+](C)[O-])cc1)c1ccccn1` (centres undefined) is 40.5%; for `O=C(CN1CCN(C(=O)c2sccc2C2CC2)CC1)NC1CC1` it is 31.8%; for `Cn1cc(C2CCCN2C(=O)Cn2ccc3ccccc32)cn1` (centres undefined) it is 23.1%. The figure for `c1ccc(CO[C@H]2CN(c3ncccn3)C[C@@]23CCCO3)cc1` is -42.1%; for `CC1=C(C#N)C(=O)N(C)C(=O)/C1=C\C1=Cc2ccccc2OC1` it is 92.5%; for `Cc1ncsc1CCN(C)C(=O)CN1CCOC1=O` it is 61.8%.

As to `CC(NC(=O)CCC(=O)c1cccs1)c1nnc2n1CCC2` (centres undefined), the INHIBITION is listed as -31.5%. In the case of `COCCN1CCC(CNC(=O)C2(c3cc(C)cc(C)c3)CC2)CC1`, the INHIBITION is given as 26.5%. `Cc1nnc(N2CCOC(C)C2)c(C#N)c1C` (centres undefined): the INHIBITION came out at 7.4%.

Turning to `Cc1ccn(CCC(=O)NCc2ccc(C)o2)n1`, the INHIBITION was 27.5%.

As for `O=C1NCCCC12CCN(S(=O)(=O)N1CCOCC1)C2` (centres undefined), the INHIBITION came out at -3.24%.

`CC(=O)NCCNC(=O)Nc1cc(C(C)(C)C)sc1C#N`: the INHIBITION stood at 42.7%. Turning to `Cc1nc(C2CCCN2CC(=O)N(C)Cc2ccsc2)no1` (centres undefined), the INHIBITION turned out to be 13.3%. The figure for `CNS(=O)(=O)c1ccc(CN(C)Cc2nc3ccc(F)cc3[nH]2)cc1` is 29%; for `COc1cccc(C(=O)N2C[C@@H](CN(C)CCO)[C@@H](CO)C2)c1C` it is 20.6%; for `CCNc1cc2c(nn1)CCN(C(=O)c1cc3cccc(C)c3o1)C2` it is 70.8%. On to `CCN1C[C@H]2[C@@H](C1)N(S(=O)(=O)c1ccccc1)CC[C@H]2OC`, for which the INHIBITION is on record as 41.6%.

Consider `CCN1CCOCC12CCN(c1nccs1)CC2`, for which the INHIBITION turned out to be 54.8%.

Consider `O=C(c1ccccn1)N1Cc2nccn2CC(CN2CCOCC2)C1` (centres undefined), for which the INHIBITION was 38.7%. The figure for `Cc1noc(C2(C)CCCN(C(=O)c3cccnc3)C2)n1` (centres undefined) is 25.6%. Take `O=C1CCCN1Cc1nnc2n1CCN(Cc1ccco1)CC2`: the INHIBITION is on record as -8.23%. As for `CNc1cc(C)nc(NCc2cc(C)cc3c(C)c(C)[nH]c23)n1`, the INHIBITION is given as 76.7%. Take `c1nnc(Nc2cncc(C3CCCN3CC3CC3)n2)s1` (centres undefined): the INHIBITION is on record as 11.8%. The figure for `Cc1cnn(CCNCc2c(C)nn(C)c2Cl)c1` is 19.2%; for `CC(C)c1noc(CCCC(=O)NCCOc2ccccc2)n1` it is 46.4%; for `CCC1(CC)CC(=O)N(CC(O)c2ccc(Cl)cc2)C1=O` (centres undefined) it is 7.3%. Under `COc1cc2ncn(Cc3ncc[nH]3)c(=O)c2cc1OC` stands 64.1%; under `OCCN1CCC(CNCc2ccccc2OC(F)(F)F)CC1`, 4.8%. Take `Cc1occc1C(=O)N1CCCN(Cc2nccn2C)CC1`: the INHIBITION is 23.7%. Regarding `Cc1cc(CN2CCCC2)cc(Oc2ccc(C(F)(F)F)cn2)c1`, the INHIBITION was found to be 61.9%. `CC(C)(C)c1cnc(CN2CCC(NC(=O)C3CCOCC3)CC2)o1`: the INHIBITION is listed as 30.8%. The figure for `CC(C)CCn1cc(C(C(=O)O)N2CCC(N3CCSCC3)CC2)cn1` (centres undefined) is 3.06%; for `Cc1ccc(-c2nc(CCNCc3ccncc3)co2)cc1` it is 49.6%. With `CCC(=O)N1CCC2(COCc3cnc(N4CCOCC4)nc32)C1` (centres undefined), the INHIBITION was determined as 57.9%. The figure for `OC1(CNCCc2csc(-c3ccncc3)n2)CCCNC1` (centres undefined) is -15%; for `CCOC(=O)c1cc(C(C)(O)CCC=C(C)C)on1` (centres undefined) it is 37.8%. `NC(=O)c1ccc(C2CCCN2C(=O)CCn2nnc3ccccc32)s1` (centres undefined): the INHIBITION came to 7.6%. Under `O=C(Nc1ccccc1)[C@H]1C[C@H]2CN(C(=O)Nc3ccccc3)C[C@@H]1O2` stands 7.31%; under `COCCn1ccc(=O)c(OCC(=O)Nc2ccc(OC)c(Cl)c2)c1C`, -38%; under `CCC1C(=O)NCCN1c1ccnc(C(C)(C)C)n1` (centres undefined), 26.8%. Take `CC(=O)N1CCc2ncc(CNC(=O)C3CCC3)n2CC1`: the INHIBITION is 15.4%. Under `CN(C)C(=O)c1ccc2c(c1)nc(N1CC[C@H](O)C1)n2C` stands 51.8%; under `COc1ccc(C2CCCN2C(=O)NCCn2ccnc2)cc1OC` (centres undefined), -20.965%; under `CC(C)OCCN1CCC(Nc2ccc(C#N)cc2F)CC1`, 27.2%.

Consider `CC(=O)N1CCC2(CC1)CN(C(=O)c1cccnc1)c1ccc(F)cc12`, for which the INHIBITION worked out at 34.9%. Under `COCCn1ccc(NC(=O)Nc2ccc(C(N)=O)c(F)c2)n1` stands 11.1%; under `Cn1cc(CN2CCC[C@]3(C(=O)O)CN(c4ncccn4)C[C@@H]3C2)cn1`, -44.2%. For `O=C(N1CCCC1)N1C[C@@H]2CN(Cc3ccoc3)CCO[C@@H]2C1`, the INHIBITION turned out to be 80%. As for `O=C(CC1CC1)N1CC[C@H]2OCC[C@@]2(COc2ncccc2F)C1`, the INHIBITION is -31.3%. As for `NC(=O)Cn1cc(NC(=O)N2CCSCC2)cn1`, the INHIBITION is -15%.

Regarding `Cc1cc(CC(=O)N2CCc3cc(Br)sc3C2)n[nH]1`, the INHIBITION was -37.6%. For the compound `CCNC(=O)Nc1ccc(N2CCC(OC)CC2)c(C(F)(F)F)c1`, the INHIBITION is on record as 89.6%. Under `CN1CC2(CCN(CCOCCO)CC2)CC(c2ccccc2)C1=O` (centres undefined) stands 73.4%. The figure for `Cc1nnsc1C(=O)N1CCN(C(=O)C2CCC2)[C@@H]2CS(=O)(=O)C[C@@H]21` is 47.2%.
